Here are results for one sequence from publication PMC7862700, “An all-to-all approach to the identification of sequence-specific readers for epigenetic DNA modifications on cytosine”.

What all share (assay): DAPPL (digital affinity profiling via proximity ligation, sequencing); 10 mM Tris-HCl pH 7.5, 50 mM NaCl, 1 mM DTT, 4% glycerol, room temperature, 30 min; GST-TFs on glutathione beads, 16-mer random dsDNA library, 0.1% formaldehyde crosslink after washing; high values mean tight binding
The target in one assay is T1, FEV (Homo sapiens, UniProt Q99581 1-238).
T1 sequence: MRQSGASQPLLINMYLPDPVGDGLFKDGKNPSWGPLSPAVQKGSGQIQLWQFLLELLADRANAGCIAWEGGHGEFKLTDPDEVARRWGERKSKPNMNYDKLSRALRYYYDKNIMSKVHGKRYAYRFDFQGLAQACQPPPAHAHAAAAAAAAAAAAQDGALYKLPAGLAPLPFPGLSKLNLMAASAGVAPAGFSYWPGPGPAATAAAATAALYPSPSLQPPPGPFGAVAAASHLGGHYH
The conditions noted are these: protein: recombinant; tags: N-terminal GST; dsDNA, one strand shown. Put shortly:
(§1)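 Sequencing on an Illumina NextSeq500 followed washing, crosslinking with 0.1% formaldehyde, proximity ligation (BsaI/T4 ligase, 1 h, 37 °C) and PCR amplification of pools that had been incubated for 30 min at room temperature with 200 nmole of a random double-stranded 16-mer DNA library in Tris/NaCl/DTT/glycerol buffer. Each pool held DNA-barcoded human transcription factors, expressed in yeast as GST fusions and captured on glutathione beads, plus a tag-only sample. Binding signal is a hexamer's read frequency for a factor divided by its frequency in the tag-only sample.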

The next assay deals with ETV5 (Homo sapiens, UniProt P41161 1-510). The conditions noted are these: protein: recombinant; tags: N-terminal GST; dsDNA, one strand shown. Put shortly: as §1
The target in a further assay is HSF1 (Homo sapiens, UniProt Q00613 1-529). The settings on record: protein: recombinant; tags: N-terminal GST; chain copies: 3; dsDNA, one strand shown. In a few lines: as §1
The target in another assay is T2, SPIC (Homo sapiens, UniProt Q8N5J4 1-248).
T2 sequence: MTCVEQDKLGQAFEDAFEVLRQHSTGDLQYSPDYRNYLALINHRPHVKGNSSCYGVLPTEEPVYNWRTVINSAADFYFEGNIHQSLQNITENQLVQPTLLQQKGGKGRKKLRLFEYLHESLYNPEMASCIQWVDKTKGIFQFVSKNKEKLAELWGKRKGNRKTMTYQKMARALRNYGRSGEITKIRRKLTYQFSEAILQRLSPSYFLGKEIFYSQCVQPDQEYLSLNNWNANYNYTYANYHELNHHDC
The settings on record: protein: recombinant; tags: N-terminal GST; dsDNA, one strand shown. Put shortly:
as §1

The next assay concerns the target ELF4 (Homo sapiens, UniProt Q99607 1-663). The conditions noted are these: protein: recombinant; tags: N-terminal GST; dsDNA, one strand shown. Put shortly: as §1
The target of the next assay is T3, ELK4 (Homo sapiens, UniProt P28324-2 1-405).
T3 sequence: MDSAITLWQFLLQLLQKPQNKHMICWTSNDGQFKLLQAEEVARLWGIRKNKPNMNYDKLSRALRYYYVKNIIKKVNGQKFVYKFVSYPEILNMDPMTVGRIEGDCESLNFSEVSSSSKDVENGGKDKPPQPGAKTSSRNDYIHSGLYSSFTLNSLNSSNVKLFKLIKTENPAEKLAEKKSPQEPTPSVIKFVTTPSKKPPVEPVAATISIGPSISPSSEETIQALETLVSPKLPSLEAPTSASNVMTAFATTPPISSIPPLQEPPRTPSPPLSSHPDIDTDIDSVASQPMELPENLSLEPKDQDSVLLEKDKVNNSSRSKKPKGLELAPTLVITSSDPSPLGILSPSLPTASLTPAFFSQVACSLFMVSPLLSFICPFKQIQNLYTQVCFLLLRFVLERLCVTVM
The conditions noted are these: protein: recombinant; tags: N-terminal GST; dsDNA, one strand shown. Put shortly:
as §1

In a further assay the target is T4, ETV2 (Homo sapiens, UniProt O00321 1-342).
T4 sequence: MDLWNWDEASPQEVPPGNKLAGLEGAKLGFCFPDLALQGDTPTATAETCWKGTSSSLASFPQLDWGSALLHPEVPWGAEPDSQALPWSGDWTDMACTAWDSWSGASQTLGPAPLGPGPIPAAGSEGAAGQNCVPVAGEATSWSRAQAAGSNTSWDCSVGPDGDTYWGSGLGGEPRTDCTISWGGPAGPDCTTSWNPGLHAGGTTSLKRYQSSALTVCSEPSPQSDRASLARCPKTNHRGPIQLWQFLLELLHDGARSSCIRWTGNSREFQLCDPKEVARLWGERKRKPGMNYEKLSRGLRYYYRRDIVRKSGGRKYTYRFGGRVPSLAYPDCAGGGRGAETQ
The settings on record: protein: recombinant; tags: N-terminal GST; dsDNA, one strand shown. In a few lines:
as §1

The next assay addresses T5, ELF3 (Homo sapiens, UniProt P78545 1-371).
T5 sequence: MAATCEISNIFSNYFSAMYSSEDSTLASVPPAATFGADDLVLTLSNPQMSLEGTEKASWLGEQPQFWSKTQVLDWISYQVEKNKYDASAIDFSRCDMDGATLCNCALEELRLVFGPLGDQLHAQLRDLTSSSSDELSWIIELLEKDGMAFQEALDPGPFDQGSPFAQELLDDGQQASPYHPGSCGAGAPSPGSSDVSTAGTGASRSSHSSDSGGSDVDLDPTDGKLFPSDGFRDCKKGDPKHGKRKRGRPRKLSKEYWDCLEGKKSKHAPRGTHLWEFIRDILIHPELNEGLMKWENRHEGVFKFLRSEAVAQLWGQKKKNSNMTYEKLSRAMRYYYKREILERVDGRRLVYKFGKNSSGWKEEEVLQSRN
The conditions noted are these: protein: recombinant; tags: N-terminal GST; dsDNA, one strand shown. In a few lines: as §1

The next assay addresses CRX (Homo sapiens, UniProt O43186 1-299). The settings on record: protein: recombinant; tags: N-terminal GST; dsDNA, one strand shown. In a few lines: as §1
A further assay addresses ETV1 (Homo sapiens, UniProt P50549 1-477). The settings on record: protein: recombinant; tags: N-terminal GST; dsDNA, one strand shown. Put shortly:
as §1

A further assay addresses T6, ERF (Homo sapiens, UniProt P50548 1-548).
T6 sequence: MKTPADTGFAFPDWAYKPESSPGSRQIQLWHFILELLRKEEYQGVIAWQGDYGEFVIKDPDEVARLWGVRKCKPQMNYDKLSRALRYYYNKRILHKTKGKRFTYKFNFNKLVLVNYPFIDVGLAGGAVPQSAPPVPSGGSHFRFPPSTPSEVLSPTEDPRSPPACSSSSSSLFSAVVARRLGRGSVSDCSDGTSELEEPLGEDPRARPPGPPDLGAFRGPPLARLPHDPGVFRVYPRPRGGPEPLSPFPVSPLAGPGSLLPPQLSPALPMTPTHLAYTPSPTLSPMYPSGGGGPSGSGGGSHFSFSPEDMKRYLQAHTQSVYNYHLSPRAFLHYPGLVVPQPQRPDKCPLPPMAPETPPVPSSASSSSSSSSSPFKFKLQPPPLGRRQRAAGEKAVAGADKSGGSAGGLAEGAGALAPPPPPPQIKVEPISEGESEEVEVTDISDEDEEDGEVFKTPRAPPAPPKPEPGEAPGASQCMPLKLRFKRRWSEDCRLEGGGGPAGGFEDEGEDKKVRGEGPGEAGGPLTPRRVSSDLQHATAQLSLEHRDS
The conditions noted are these: protein: recombinant; tags: N-terminal GST; dsDNA, one strand shown. Put shortly: as §1

Another assay deals with T7, ETV3L (Homo sapiens, UniProt Q6ZN32 1-361).
T7 sequence: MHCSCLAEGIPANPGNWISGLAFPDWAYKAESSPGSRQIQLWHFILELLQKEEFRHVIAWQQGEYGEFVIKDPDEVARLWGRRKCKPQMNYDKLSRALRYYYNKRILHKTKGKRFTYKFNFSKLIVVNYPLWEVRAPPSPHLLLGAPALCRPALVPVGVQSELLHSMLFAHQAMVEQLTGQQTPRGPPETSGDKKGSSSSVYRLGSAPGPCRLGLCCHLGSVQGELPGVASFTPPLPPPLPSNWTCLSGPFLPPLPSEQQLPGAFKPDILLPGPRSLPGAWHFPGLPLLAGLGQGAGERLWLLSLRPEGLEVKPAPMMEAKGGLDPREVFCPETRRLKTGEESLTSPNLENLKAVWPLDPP
The conditions noted are these: protein: recombinant; tags: N-terminal GST; dsDNA, one strand shown. In a few lines: as §1

The target of another assay is T8, ETS2 (Homo sapiens, UniProt P15036 1-469).
T8 sequence: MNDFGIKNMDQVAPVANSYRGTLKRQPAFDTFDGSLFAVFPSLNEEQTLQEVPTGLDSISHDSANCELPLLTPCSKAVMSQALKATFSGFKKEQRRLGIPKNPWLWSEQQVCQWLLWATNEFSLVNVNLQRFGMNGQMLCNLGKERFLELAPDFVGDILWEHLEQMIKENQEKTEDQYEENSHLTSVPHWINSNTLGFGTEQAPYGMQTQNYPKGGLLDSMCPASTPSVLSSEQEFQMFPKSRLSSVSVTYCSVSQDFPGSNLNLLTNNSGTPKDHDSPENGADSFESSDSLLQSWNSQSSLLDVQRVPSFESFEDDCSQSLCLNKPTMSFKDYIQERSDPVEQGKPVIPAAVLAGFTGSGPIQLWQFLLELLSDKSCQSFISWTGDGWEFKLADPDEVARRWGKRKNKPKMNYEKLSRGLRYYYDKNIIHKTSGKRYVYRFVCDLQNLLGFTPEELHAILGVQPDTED
The conditions noted are these: protein: recombinant; tags: N-terminal GST; dsDNA, one strand shown. Put shortly: as §1

For a further assay, the target named is T9, SPDEF (Homo sapiens, UniProt O95238 1-335).
T9 sequence: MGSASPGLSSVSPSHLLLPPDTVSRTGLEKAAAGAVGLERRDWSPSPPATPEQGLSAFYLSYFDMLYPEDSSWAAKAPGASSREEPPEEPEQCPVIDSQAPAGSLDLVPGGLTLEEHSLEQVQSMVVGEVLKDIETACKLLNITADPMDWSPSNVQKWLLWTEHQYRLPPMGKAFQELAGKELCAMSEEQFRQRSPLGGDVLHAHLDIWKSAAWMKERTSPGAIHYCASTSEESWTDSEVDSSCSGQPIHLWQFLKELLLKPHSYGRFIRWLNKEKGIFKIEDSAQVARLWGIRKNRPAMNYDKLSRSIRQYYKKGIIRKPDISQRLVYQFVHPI
The conditions noted are these: protein: recombinant; tags: N-terminal GST; dsDNA, one strand shown. In a few lines:
as §1

The target in a further assay is T10, ETV7 (Homo sapiens, UniProt Q9Y603 1-341).
T10 sequence: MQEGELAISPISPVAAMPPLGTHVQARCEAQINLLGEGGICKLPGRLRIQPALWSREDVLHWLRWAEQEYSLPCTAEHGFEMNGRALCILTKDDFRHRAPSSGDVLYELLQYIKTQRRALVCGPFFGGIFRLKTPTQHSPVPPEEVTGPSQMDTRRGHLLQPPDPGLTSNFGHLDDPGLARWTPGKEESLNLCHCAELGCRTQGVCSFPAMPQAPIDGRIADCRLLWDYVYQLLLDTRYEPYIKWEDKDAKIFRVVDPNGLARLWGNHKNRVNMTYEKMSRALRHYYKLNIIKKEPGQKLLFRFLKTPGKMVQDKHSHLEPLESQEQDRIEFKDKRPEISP
The conditions noted are these: protein: recombinant; tags: N-terminal GST; dsDNA, one strand shown. Put shortly: as §1

The next assay addresses T11, ELF5 (Homo sapiens, UniProt Q9UKW6-2 1-255).
T11 sequence: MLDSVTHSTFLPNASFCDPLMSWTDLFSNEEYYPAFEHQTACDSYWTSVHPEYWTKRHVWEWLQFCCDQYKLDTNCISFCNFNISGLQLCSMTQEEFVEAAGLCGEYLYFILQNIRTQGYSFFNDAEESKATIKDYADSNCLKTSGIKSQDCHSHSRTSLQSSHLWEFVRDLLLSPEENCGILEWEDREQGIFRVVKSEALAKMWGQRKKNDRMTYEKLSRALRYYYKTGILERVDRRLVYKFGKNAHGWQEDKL
The conditions noted are these: protein: recombinant; tags: N-terminal GST; dsDNA, one strand shown. Put shortly: as §1

The next assay concerns the target T12, ETV3 (Homo sapiens, UniProt P41162-2 1-143).
T12 sequence: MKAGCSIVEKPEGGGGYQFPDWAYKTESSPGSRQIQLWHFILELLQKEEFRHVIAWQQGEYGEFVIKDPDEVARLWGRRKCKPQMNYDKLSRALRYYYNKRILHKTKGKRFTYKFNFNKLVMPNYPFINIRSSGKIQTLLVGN
The conditions noted are these: protein: recombinant; tags: N-terminal GST; dsDNA, one strand shown. Put shortly: as §1

The next assay has as its target ETV6 (Homo sapiens, UniProt P41212 1-452). The settings on record: protein: recombinant; tags: N-terminal GST; dsDNA, one strand shown. In a few lines:
as §1

Chain of HSF1 (Q00613 whole entry): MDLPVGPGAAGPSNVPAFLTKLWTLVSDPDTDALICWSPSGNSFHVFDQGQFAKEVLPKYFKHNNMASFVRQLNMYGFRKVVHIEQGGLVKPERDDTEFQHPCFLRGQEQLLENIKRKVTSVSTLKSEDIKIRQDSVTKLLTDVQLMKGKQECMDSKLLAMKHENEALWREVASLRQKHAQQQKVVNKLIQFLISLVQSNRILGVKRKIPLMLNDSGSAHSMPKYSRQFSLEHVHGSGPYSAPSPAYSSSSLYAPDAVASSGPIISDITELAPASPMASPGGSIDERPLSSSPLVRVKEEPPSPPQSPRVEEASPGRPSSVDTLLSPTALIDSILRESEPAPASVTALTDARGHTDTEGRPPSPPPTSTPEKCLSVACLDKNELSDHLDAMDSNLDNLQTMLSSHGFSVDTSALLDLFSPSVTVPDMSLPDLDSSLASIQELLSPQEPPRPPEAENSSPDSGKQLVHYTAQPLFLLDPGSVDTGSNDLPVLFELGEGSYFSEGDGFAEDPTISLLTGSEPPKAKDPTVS
Chain of ETV1 (P50549 whole entry): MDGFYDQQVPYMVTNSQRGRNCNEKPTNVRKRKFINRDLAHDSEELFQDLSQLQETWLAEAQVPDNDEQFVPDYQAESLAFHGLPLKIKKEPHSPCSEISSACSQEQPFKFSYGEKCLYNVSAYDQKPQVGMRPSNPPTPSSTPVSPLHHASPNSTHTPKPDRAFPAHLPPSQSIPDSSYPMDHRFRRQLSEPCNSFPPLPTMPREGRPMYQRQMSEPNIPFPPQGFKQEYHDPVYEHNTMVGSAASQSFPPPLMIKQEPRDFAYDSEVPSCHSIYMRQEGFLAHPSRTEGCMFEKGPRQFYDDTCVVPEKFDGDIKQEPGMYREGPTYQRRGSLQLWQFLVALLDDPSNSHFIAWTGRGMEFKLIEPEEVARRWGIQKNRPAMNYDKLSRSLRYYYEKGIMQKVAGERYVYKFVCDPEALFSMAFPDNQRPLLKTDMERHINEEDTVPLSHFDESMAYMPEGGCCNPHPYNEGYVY
Chain of ETV5 (P41161 whole entry): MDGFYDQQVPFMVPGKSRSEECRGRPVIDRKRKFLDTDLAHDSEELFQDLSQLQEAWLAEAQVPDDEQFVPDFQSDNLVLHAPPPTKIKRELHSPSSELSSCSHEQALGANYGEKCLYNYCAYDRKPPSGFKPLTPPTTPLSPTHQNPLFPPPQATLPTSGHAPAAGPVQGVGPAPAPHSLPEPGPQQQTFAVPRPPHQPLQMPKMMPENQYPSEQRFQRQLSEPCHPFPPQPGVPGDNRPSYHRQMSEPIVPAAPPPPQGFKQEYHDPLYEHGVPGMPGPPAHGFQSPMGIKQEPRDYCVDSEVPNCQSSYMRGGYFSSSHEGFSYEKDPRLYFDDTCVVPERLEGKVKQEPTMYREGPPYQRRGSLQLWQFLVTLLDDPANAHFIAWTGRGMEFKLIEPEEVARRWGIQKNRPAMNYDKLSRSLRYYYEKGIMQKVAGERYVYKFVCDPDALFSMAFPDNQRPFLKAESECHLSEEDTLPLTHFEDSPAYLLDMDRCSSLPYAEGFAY
Chain of CRX (O43186 whole entry): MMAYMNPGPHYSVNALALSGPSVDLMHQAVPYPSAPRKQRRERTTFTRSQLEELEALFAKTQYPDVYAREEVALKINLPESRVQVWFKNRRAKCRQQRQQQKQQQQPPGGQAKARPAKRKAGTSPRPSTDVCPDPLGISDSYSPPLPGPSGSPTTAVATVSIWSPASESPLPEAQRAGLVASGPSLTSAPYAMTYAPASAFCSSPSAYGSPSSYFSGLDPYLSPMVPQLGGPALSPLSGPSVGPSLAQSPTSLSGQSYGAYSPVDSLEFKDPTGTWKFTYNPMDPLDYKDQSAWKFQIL
Chain of ELF4 (Q99607 whole entry): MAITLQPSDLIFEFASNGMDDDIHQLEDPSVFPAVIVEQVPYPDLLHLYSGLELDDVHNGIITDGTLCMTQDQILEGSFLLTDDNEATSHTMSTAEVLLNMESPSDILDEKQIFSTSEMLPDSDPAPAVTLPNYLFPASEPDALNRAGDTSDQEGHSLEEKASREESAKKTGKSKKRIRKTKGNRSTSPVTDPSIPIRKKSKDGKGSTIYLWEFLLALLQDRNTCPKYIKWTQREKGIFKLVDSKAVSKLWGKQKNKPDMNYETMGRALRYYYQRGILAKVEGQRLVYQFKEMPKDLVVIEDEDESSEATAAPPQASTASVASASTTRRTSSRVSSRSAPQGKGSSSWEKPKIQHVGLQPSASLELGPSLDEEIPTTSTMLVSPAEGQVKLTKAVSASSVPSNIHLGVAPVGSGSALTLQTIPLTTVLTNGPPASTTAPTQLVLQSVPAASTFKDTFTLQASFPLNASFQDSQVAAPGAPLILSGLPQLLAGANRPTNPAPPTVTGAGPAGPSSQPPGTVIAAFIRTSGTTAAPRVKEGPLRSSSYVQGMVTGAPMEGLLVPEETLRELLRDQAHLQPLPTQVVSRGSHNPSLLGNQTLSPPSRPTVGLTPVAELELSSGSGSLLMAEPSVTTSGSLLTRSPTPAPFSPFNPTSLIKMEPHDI
Chain of ETV6 (P41212 whole entry): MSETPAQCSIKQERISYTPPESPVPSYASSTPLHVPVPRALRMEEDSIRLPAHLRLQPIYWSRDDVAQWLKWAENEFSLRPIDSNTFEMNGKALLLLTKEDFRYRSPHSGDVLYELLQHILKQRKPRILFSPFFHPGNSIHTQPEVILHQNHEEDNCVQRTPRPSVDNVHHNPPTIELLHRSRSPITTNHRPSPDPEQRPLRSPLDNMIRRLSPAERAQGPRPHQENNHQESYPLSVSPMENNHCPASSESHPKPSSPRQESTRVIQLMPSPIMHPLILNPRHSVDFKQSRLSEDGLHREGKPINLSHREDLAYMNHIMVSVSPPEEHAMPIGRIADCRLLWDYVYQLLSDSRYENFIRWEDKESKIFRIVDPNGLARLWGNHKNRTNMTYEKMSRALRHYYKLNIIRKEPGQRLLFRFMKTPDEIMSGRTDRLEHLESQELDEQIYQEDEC

Take GCACTA: the binding signal is 1.19 fold enrichment (6-mer frequency, TF over GST control) with FEV; 1.13 fold enrichment (6-mer frequency, TF over GST control) with ETV5; 1.11 fold enrichment (6-mer frequency, TF over GST control) with HSF1; 1.12 fold enrichment (6-mer frequency, TF over GST control) with SPIC; 1.27 fold enrichment (6-mer frequency, TF over GST control) with ELF4; 1.13 fold enrichment (6-mer frequency, TF over GST control) with ELK4. The binding signal was 1.22 fold enrichment (6-mer frequency, TF over GST control) with ETV2; 1.29 fold enrichment (6-mer frequency, TF over GST control) with ELF3; 1.17 fold enrichment (6-mer frequency, TF over GST control) with CRX; 1.15 fold enrichment (6-mer frequency, TF over GST control) with ETV1; 1.19 fold enrichment (6-mer frequency, TF over GST control) with ERF; 1.23 fold enrichment (6-mer frequency, TF over GST control) with ETV3L. For the same sequence, the binding signal with ETS2 is 1.21 fold enrichment (6-mer frequency, TF over GST control); in the assay with SPDEF it was 1.16 fold enrichment (6-mer frequency, TF over GST control); in the assay with ETV7 it was 1.2 fold enrichment (6-mer frequency, TF over GST control); with ELF5, 1.1 fold enrichment (6-mer frequency, TF over GST control); with ETV3 it was 1.22 fold enrichment (6-mer frequency, TF over GST control); in the assay with ETV6 it was 1.09 fold enrichment (6-mer frequency, TF over GST control).
